Where “and” joins values, the source holds several entries; their conditions need not be identical. Identical values can stand only once. About 2,000 (36%) of roughly 5,500 compounds were called active. Another 18% or so got no clear call; they are omitted. Rule as the data show it: active = normalized growth mostly below about 0.91 (no sharp cut-off); inconclusive = no clear call, values can overlap the other calls; inactive = mostly above about 0.92. Some of the results follow.
Assay: chemical genetic growth profiling, strain panel (AID 1159580);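 also: tested at 20 µM; growth read once vehicle control cultures reached saturation at 30 °C; 1 = growth at the plate median or of vehicle wells; lower values mean less growth of the strain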
Conditions: S. cerevisiae deletion strains, growth OD

Measured: normalized growth

O=c1cc(-c2ccccc2)oc2cc(O)c(O)c(O)c12
active: locus YAL013W, strain DEP1, stronger effect = lower value 0.367 | locus YAL021C, strain ccr4, stronger effect = lower value 0.0818 | locus YAL026C, strain drs2, stronger effect = lower value 0.198 | locus YAL030W, strain snc1, stronger effect = lower value 0.562 | locus YBL061C, strain skt5, stronger effect = lower value 0.449 | locus YBR009C, strain hhf1, stronger effect = lower value 0.535 | locus YBR023C, strain chs3, stronger effect = lower value 0.279 | locus YBR171W, strain sec66, stronger effect = lower value 0.386 | locus YBR229C, strain ROT2, stronger effect = lower value 0.458 | locus YBR231C, strain swc5, stronger effect = lower value 0.29 | locus YBR279W, strain paf1, stronger effect = lower value 0.574 | locus YCL011C, strain gbp2, stronger effect = lower value 0.565 | locus YCL016C, strain dcc1, stronger effect = lower value 0.683 | locus YCL029C, strain bik1, stronger effect = lower value 0.174 | locus YCL069W, strain vba3, stronger effect = lower value 0.608 | locus YCR088W, strain abp1, stronger effect = lower value 0.604 | locus YDL005C, strain med2, stronger effect = lower value 0.636 | locus YDL035C, strain GPR1, stronger effect = lower value 0.402 | locus YDL040C, strain nat1, stronger effect = lower value 0.612 | locus YDL074C, strain BRE1, stronger effect = lower value 0.219 | locus YDL101C, strain DUN1, stronger effect = lower value 0.115 | locus YDL134C, strain PPH21, stronger effect = lower value 0.586 | locus YDL185W, strain tfp1, stronger effect = lower value 0.549 | locus YDL192W, strain arf1, stronger effect = lower value 0.512 | locus YDR001C, strain nth1, stronger effect = lower value 0.721 | locus YDR069C, strain doa4, stronger effect = lower value 0.127 | locus YDR101C, strain arx1, stronger effect = lower value 0.176 | locus YDR137W, strain rgp1, stronger effect = lower value 0.161 | locus YDR150W, strain NUM1, stronger effect = lower value 0.591 | locus YDR159W, strain sac3, stronger effect = lower value 0.148 | locus YDR162C, strain NBP2, stronger effect = lower value 0.224 | locus YDR195W, strain ref2 0.327 | locus YDR297W, strain sur2, stronger effect = lower value 0.445 | locus YDR318W, strain mcm21, stronger effect = lower value 0.589 | locus YDR334W, strain swr1, stronger effect = lower value 0.351 | locus YDR335W, strain msn5, stronger effect = lower value 0.138 | locus YDR388W, stronger effect = lower value 0.555 | locus YDR392W, strain spt3, stronger effect = lower value 0.562 | locus YDR502C, strain sam2, stronger effect = lower value 0.214 | locus YEL003W, strain gim4, stronger effect = lower value 0.291 | locus YEL037C, strain rad23, stronger effect = lower value 0.407 | locus YEL061C, strain CIN8 (second series), stronger effect = lower value 0.695 | locus YEL061C, strain CIN8, stronger effect = lower value 0.496 | locus YER015W, strain faa2, stronger effect = lower value 0.287 | locus YER016W, strain bim1, stronger effect = lower value 0.736 | locus YER110C, stronger effect = lower value 0.851 | locus YER111C, strain swi4, stronger effect = lower value 0.113 | locus YER155C, strain BEM2 (second series), stronger effect = lower value 0.338 | locus YER155C, strain BEM2, stronger effect = lower value 0.449 | locus YER167W, strain BCK2, stronger effect = lower value 0.573 | locus YFR010W, strain ubp6, stronger effect = lower value 0.218 | locus YGL078C, strain dbp3, stronger effect = lower value 0.84 | locus YGL086W, strain mad1, stronger effect = lower value 0.636 | locus YGL167C, strain pmr1, stronger effect = lower value 0.396 | locus YGL173C, strain kem1, stronger effect = lower value 0.23 | locus YGL227W, strain vid30, stronger effect = lower value 0.677 | locus YGL240W, strain doc1, stronger effect = lower value 0.657 | locus YGL248W, strain PDE1, stronger effect = lower value 0.561 | locus YGL253W, strain hxk2, stronger effect = lower value 0.485 | locus YGR078C, strain PAC10, stronger effect = lower value 0.536 | locus YGR135W, strain pre9, stronger effect = lower value 0.443 | locus YGR229C, strain SMI1, stronger effect = lower value 0.107 | locus YGR252W, strain gcn5, stronger effect = lower value 0.576 | locus YHR013C, strain ard1, stronger effect = lower value 0.504 | locus YHR027C, strain rpn1, stronger effect = lower value 0.295 | locus YHR030C, strain SLT2, stronger effect = lower value 0.304 and 0.677 | locus YHR079C, strain IRE1 (second series), stronger effect = lower value 0.139 | locus YHR079C, strain IRE1, stronger effect = lower value 0.612 | locus YHR094C, strain hxt1, stronger effect = lower value 0.699 | locus YHR129C, strain ARP1, stronger effect = lower value 0.531 | locus YHR142W, strain chs7, stronger effect = lower value 0.285 | locus YHR200W, strain rpn10, stronger effect = lower value 0.604 | locus YIL066C, strain RNR3, stronger effect = lower value 0.425 | locus YIL073C, strain SPO22, stronger effect = lower value 0.381 | locus YIL125W, strain kgd1, stronger effect = lower value 0.808 | locus YIR030C, strain dcg1, stronger effect = lower value 0.359 | locus YJL092W, strain hpr5, stronger effect = lower value 0.531 | locus YJL095W, strain BCK1 (second series), stronger effect = lower value 0.218 | locus YJL095W, strain BCK1, stronger effect = lower value 0.0738 and 0.684 | locus YJL115W, strain asf1, stronger effect = lower value 0.648 | locus YJL129C, strain trk1, stronger effect = lower value 0.312 | locus YJL134W, strain LCB3, stronger effect = lower value 0.588 | locus YJL154C, strain vps35, stronger effect = lower value 0.68 | locus YJL164C, strain tpk1, stronger effect = lower value 0.347 | locus YJL166W, strain qcr8, stronger effect = lower value 0.437 | locus YJL168C, strain set2, stronger effect = lower value 0.808 | locus YJL187C, strain SWE1 (second series), stronger effect = lower value 0.106 | locus YJR043C, strain POL32, stronger effect = lower value 0.288 | locus YJR066W, strain TOR1, stronger effect = lower value 0.68 | locus YJR075W, strain HOC1, stronger effect = lower value 0.558
inactive: locus YBR021W, strain FUR4, stronger effect = lower value 0.885

Reference: PubChem BioAssay AID1159580 (chemical genetic matrix, 2015)
